Test results taken from PubChem BioAssay AID2242 (National Center for Advancing Translational Sciences (NCATS), 2010).
Out of some 200,000 compounds screened, about 720 (0.36%) were called active. Inconclusive results (about 8%) are left out. Calls come from the whole dose curve; as a rule, active = well fitted activation curve with a large enough effect; inconclusive = small, poorly fitted or top-dose-only effect, or effect the other way, or another doubt; inactive = flat fitted curve, though single readings scatter. The list shows a part of the results.

Target: Lysosomal alpha-glucosidase (Homo sapiens) (UniProt P10253)
Assay: qHTS Assay for Activators of Human alpha-Glucosidase as a Potential Chaperone Treatment of Pompe Disease; note: nearly all actives have a fitted effect of over 80% in size
Conditions: purified enzyme, 4-MU-alpha-glucoside fluorescence, 20 min; series mostly up to 76.9 µM
Summary of the method: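 Fluorogenic assay, 4 nM enzyme, 400 uM 4-methylumbelliferyl-[…], pH 5.0 citrate/phosphate buffer with 0.005% Tween-20, compounds up to 77 uM, 20 min at room temperature. NaOH/glycine stop, Ex 365/Em 440 nm; AC50 from Hill fits.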
Potency is the fitted concentration of half-maximal effect.

Potency, active:
Cc1cc(N2CCC(C)CC2)nc2ccc(N3C(=O)CCC3=O)cc12 31.6 µM
Nc1ccc(-c2nc3ccc(N)cc3o2)cc1 35.5 µM
CCOC(=O)CCc1c(C)c(C#N)c2[nH]c3ccccc3n2c1=O 31.6 µM
Cc1c2c(n3c(nc4ccccc43)c1C#N)N(CCCN(C)C)CC2 35.5 µM
CCN(CC)c1cc(C)c2cc(NC(=O)CNC(C)=O)ccc2n1 35.5 µM
Cc1cc(N2CCOCC2)nc2cc(O)ccc12 28.2 µM
Cc1c(C)c2cc(Cl)c(O)c(CN3CCN(C)CC3)c2oc1=O 25.1 µM
CCOC(=O)c1cc2ccc(OC(=O)c3ccco3)cc2oc1=O 35.5 µM
CCCCCn1c(=O)c(-c2nc3ccccc3[nH]2)c(O)c2ccccc21 39.8 µM
CCN1CCn2c3c(c4cc(Cl)ccc42)CCCC31 (stereo unspecified) 31.6 µM
CC(=O)Oc1ccc2c(C)cc(=O)[nH]c2c1 20 µM
Cc1ccc2c(c1)c1ncnc(N3CCC4(CC3)OCCO4)c1n2C 39.8 µM
CCNc1cc2oc(=O)c(CN3CCOCC3)c(C)c2cc1C 31.6 µM
CCc1nnc(NC(=O)CSc2nc(C)c3c(c2C#N)CCCC3)s1 35.5 µM
COc1ccc(CCNC(=O)CSc2nc(-c3ccc(OC)c(OC)c3)ccc2C#N)cc1 28.2 µM
COc1ccccc1[C@@H]1C(c2cccc(Cl)c2)=NN(c2ccc(Br)cc2)[C@H]1C(=O)N1CCOC1=O 31.6 µM
CCCS(=O)(=O)n1nc(-c2ccc(Br)cc2)cc1N 39.8 µM
CCc1cc2c(=O)c(Oc3ccccc3F)c(C)oc2c(CN(C)C)c1O 35.5 µM
CCC(NC(=O)OC(C)(C)C)C(=O)Oc1ccc2c3c(c(=O)oc2c1)CCC3 (stereo unspecified) 35.5 µM
CCCc1cc(=O)oc2c(C)c(O)c(CN3CCCCC3)cc12 17.8 µM
CCOC(=O)c1cc2c(=O)n3ccccc3nc2n(CCOC)c1=NC(=O)c1ccncc1 31.6 µM
CC1=CN2C(=NC(=O)CC2(C)C(=O)N(CC(=O)NC2CCCC2)c2cc(C)cc(C)c2)C=C1 (stereo unspecified) 39.8 µM
CC(=O)c1ccc(-c2cccs2)s1 35.5 µM
Cn1c(C(=O)NCC2CCCO2)cc2c(=O)n3ccccc3nc21 (stereo unspecified) 31.6 µM
CCC(=O)Nc1c(OC(=O)CC)ccc2c(C)cc(=O)oc12 35.5 µM
CNc1nnc(-c2ccc(N(C)C)cc2)s1 35.5 µM
O=C(Nc1ccc(-c2nc3ccccc3[nH]2)cc1)c1cccc(N2C(=O)CCC2=O)c1 35.5 µM
COCC(C)OC(=O)c1c(N)n(CC(C)C)c2nc3ccccc3nc12 (stereo unspecified) 35.5 µM
Nc1c(Cl)cc(Cl)cc1C(=O)OCC(=O)N1CCOCC1 31.6 µM
COc1ccc(C2C3=C(CCCC3=O)Nc3nc(-c4cc(OC)c(OC)c(OC)c4)nn32)cc1OC (stereo unspecified) 35.5 µM
Cc1ccc2c(c1)Cc1nc3ccccc3nc1-2 35.5 µM
CCCn1c(=N)c(C(=O)NC2CCCC2)cc2c(=O)n3cccc(C)c3nc21 28.2 µM
Nc1ccc2nc(-c3ccccc3)sc2c1 35.5 µM
COc1ccccc1C1CC(c2ccco2)=NN1c1ccccc1 (stereo unspecified) 31.6 µM
O=C(NC1CCC(O)CC1)c1cc(-c2ccco2)nc2ccccc12 (stereo unspecified) 39.8 µM
CC1CN(S(=O)(=O)c2cccc(-c3cn4cccnc4n3)c2)CC(C)O1 (stereo unspecified) 35.5 µM
COC(=O)C1=CN(CCCN2CCCC2=O)C=C(C(=O)OC)C1c1ccccc1C(F)(F)F 28.2 µM
CCOC(=O)c1oc2ccccc2c1NC(=O)COc1ccc(F)cc1 35.5 µM
CCCCN(CC)CCNC(=O)CCC(=O)Nc1ccc2nc(N3CCN(C)CC3)cc(C)c2c1 28.2 µM
CC(C)Cn1c(N)c(S(=O)(=O)c2cccs2)c2nc3ccccc3nc21 25.1 µM
CCc1cc(=O)oc2cc(OC(C)=O)cc(OC(C)=O)c12 35.5 µM
CC(=O)Nc1nc2n(n1)C(c1ccc(Cl)cc1)C=C(C)N2 (stereo unspecified) 35.5 µM
CCOC(=O)c1cc2c(=O)n3ccccc3nc2n(CCCOC)c1=NC(=O)C(C)(C)C 35.5 µM
CC1CN(c2oc(-c3cccs3)nc2C#N)CC(C)O1 (stereo unspecified) 35.5 µM
CCCN(CCC)CCCNC(=O)c1cc2cc3ccc(OC)cc3nc2o1 28.2 µM
COC(=O)C1=CNC=C(C(=O)OC)C1c1ccc(Cl)cc1 35.5 µM
CCOC(=O)C1=CN(CC2CCCO2)C=C(C(=O)OCC)C1c1ccccc1C(F)(F)F (stereo unspecified) 35.5 µM
Cc1ccc(C)c(-n2c(=O)c(C#N)cc3c(=O)n4ccccc4nc32)c1 35.5 µM
CC(=O)Nc1ccc(S(=O)(=O)NCC(=O)OCc2cc(=O)oc3ccc4ccccc4c23)cc1 35.5 µM
CSc1nc2n(n1)C(c1ccccn1)C1=C(CC(C)(C)CC1=O)N2 (stereo unspecified) 35.5 µM
O=C(O)c1cc(-c2cccs2)nc2cc3c(cc12)OCCO3 25.1 µM
Cc1cc(=O)oc2cc(OC(=O)c3ccccc3)ccc12 25.1 µM
CCOC(=O)c1cc2ccc(OC)cc2oc1=O 31.6 µM
Cc1ccc(S(=O)(=O)NC(CC(C)C)C(=O)Oc2ccc3c4c(c(=O)oc3c2)CCC4)cc1 (stereo unspecified) 35.5 µM
Cc1cc(=O)oc2c(CN(CC(C)C)CC(C)C)c(O)ccc12 31.6 µM
N#Cc1cnn2c3c(cnc12)C(=O)N1CCc2ccccc2C1C3 (stereo unspecified) 3.98 µM
CCCCN1C=C(C(=O)OC)C(c2ccccc2Cl)C(C(=O)OC)=C1 22.4 µM
Cc1ccc2nc3c(cc(C(=O)NCC4CCCO4)c(=N)n3CCCOC(C)C)c(=O)n2c1 (stereo unspecified) 31.6 µM
O=c1oc2c(CN3CCOCC3)c(O)c(Cl)cc2c2c1CCC2 35.5 µM
CCOCCCn1c(=NC(C)=O)c(C#N)cc2c(=O)n3ccccc3nc21 31.6 µM
Cn1c(C(=O)N2CCc3ccccc3C2)cc2c(=O)n3ccccc3nc21 31.6 µM
Cn1c(C(=O)N2COCC2(C)C)cc2c(=O)n3ccccc3nc21 35.5 µM
Cc1cc(C)c2c(n1)nn1c(NCCOCCO)cc(C)nc21 35.5 µM
CN(C)CCNc1oc(/C=C/c2ccccc2)nc1C#N 35.5 µM
Cc1ccc(-n2c(=O)c(C#N)cc3c(=O)n4ccccc4nc32)cc1 25.1 µM
Cc1ccc2nc(-c3ccc(NS(=O)(=O)c4ccc(F)cc4)cc3)sc2c1 35.5 µM
CC(NC(=O)CCSc1nc(-c2ccc3c(c2)OCO3)cc(C(F)(F)F)n1)c1ccccc1 (stereo unspecified) 35.5 µM
Cc1csc(NC(=O)c2ccccc2O)n1 39.8 µM
CCCCc1c(C)c(C#N)c2[nH]c3ccccc3n2c1=O 22.4 µM
CN1C(=O)c2ccccc2N(C)C1c1ccccc1Cl (stereo unspecified) 39.8 µM
CSc1nnc(-c2cc3c(s2)-c2ccccc2CC3)o1 35.5 µM
O=C1NC(c2ccco2)Nc2sc3c(c21)CCN(Cc1ccccc1)C3 (stereo unspecified) 35.5 µM
CCOP(=O)(OCC)c1nc(/C=C/c2ccccc2)oc1NCc1ccc(OC)cc1 35.5 µM
CC(=O)/C=C(\C)Nc1ccc(-c2cnc(-c3ccccc3)o2)cc1 39.8 µM
Cc1cc(NCCCCO)n2c(nc3ccccc32)c1C#N 35.5 µM
Cc1c(O)ccc2c(CN3CCN(CCO)CC3)cc(=O)oc12 35.5 µM
COC(=O)C1=CN(C2CC2)C=C(C(=O)OC)C1c1ccc(C(=O)OC)cc1 35.5 µM
Clc1ccc(/C=C/c2nc3ccccc3[nH]2)c(Cl)c1 35.5 µM
Cc1c(O)c(CN2CCCCC2)cc2c3c(c(=O)oc12)CCC3 35.5 µM
O=c1oc2cc(O)ccc2cc1-c1ccc(F)cc1 25.1 µM
COCCCNC(=O)CCC(=O)Nc1ccc2nc(N3CCOCC3)cc(C)c2c1 28.2 µM
Fc1ccc(-n2c(-c3ccco3)nc3nc4ccccc4nc32)cc1 7.94 µM
COCCN(CCOC)Cc1c(O)ccc2c3c(c(=O)oc12)CCC3 35.5 µM
CCN(CC)CCNC(=O)c1ccc2c(=O)n(CCc3ccccc3)c(=O)[nH]c2c1 35.5 µM
CC1=C(C#N)C(c2cccnc2)C2=C(CC(C)(C)CC2=O)N1 (stereo unspecified) 28.2 µM
Cc1cc(=O)oc2c(CN(C)Cc3ccccc3)c(O)ccc12 35.5 µM
Cc1ccc(C)n1-c1nccc(-c2ccco2)n1 22.4 µM
O=c1oc2c(CN3CCCCC3)c(O)ccc2c2c1CCCCC2 35.5 µM
CC(=O)Oc1cc2oc(=O)cc(C)c2cc1OC(C)=O 31.6 µM
CCOC(=O)c1cnc2sc3c(n2c1=O)CCCC3 39.8 µM
CCOC(=O)c1c(C)nc(C)c(C(=O)OCC)c1-c1ccccc1 31.6 µM
Cc1ccc(-c2nn(-c3ccccc3)cc2/C=C/C(=O)Nc2nccs2)cc1 35.5 µM
O=C(Oc1cc2oc(=O)c3c(c2cc1Cl)CCCC3)c1cccs1 31.6 µM
CCCCN(C(=O)NC(=O)C1=C(N2CCOCC2)/C(=C/c2ccccc2)CC1)S(C)(=O)=O 31.6 µM
CC(C)OCCCn1c(-c2ccco2)nc2nc3ccccc3nc21 35.5 µM
N#Cc1c(C(F)(F)F)cc(-c2ccc(Cl)cc2)[nH]c1=O 39.8 µM
